# Assay outcomes deposited in PubChem BioAssay by National Center for Advancing Translational Sciences (NCATS).
# In the library only some 0.93% were active in any assay of this set; here they are far more common.
# CtBP-E1A inh – inhibitors of CtBP/E1A interaction | AlphaScreen GST-E1A/His-CtBP binding, 1536-well; stronger effect = lower value | activity change, % (concentration not given with the values) | hit rate 0.49% among 340,000
#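 GST-E1A and His-tagged CtBP (125 nM each as 5X stock) were preincubated with pin-transferred compound for 2 h at 37 °C in the dark, then glutathione donor and nickel acceptor beads were added for 1 h before AlphaScreen reading.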
# MBNL1 CUG block – MBNL1-poly(CUG) RNA binding inhibition; Q9NR56; TR-FRET MBNL1-His/biotin-(CUG)12 binding, 665/545 ratio; Potency, µM (top dose mostly 57.5 µM), for the others: at the highest dose activity change, negative = inhibition, most hits filed as inhibitors; hit rate 0.036% among 280,000; AID 2675; active = well fitted inhibition curve with a large enough effect in the signal ratio, with a control signal flat, not every such curve was filed as active; inconclusive = small, poorly fitted or top-dose-only effect, or effect the other way, or a change in a side signal; inactive = no such curve, though single readings can be large or run the other way; the % refers to the signal ratio; note: potency is the fitted concentration of half-maximal effect
# Target sequence (Q9NR56 whole entry, looked up): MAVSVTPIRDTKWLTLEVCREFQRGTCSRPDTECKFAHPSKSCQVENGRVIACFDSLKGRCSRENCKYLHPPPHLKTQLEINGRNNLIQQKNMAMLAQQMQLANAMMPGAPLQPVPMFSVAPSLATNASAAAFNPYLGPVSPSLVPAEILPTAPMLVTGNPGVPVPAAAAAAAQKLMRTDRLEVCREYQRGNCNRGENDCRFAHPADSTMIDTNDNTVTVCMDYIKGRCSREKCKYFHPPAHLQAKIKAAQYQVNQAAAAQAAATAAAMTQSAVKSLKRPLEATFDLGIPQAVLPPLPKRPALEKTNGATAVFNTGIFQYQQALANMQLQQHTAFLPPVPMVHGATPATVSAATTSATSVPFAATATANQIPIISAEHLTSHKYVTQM
#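 Compounds (final 92 nM to 58 uM) are added to His-tagged MBNL1 and biotin-(CUG)12, then terbium anti-His antibody and streptavidin-XL665 (5 nM final). After 60 min at room temperature, the 665/545 nm ratio is read.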
# Six1-Eya2 blk – Six1/Eya2 interaction inhibition; hit rate 0.56% among 360,000; Q15475+O00167; AlphaScreen GST-Six1/His-Eya2 binding, biochemical; stronger effect = lower value; activity change, % (test concentration not listed)
#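 AlphaScreen with GST-Six1 and His-Eya2 (5X mix: 250 nM and 500 nM), glutathione donor and nickel acceptor beads; buffer 50 mM Tris pH 8.0, 300 mM NaCl, 1 mM TCEP; 1 h at 37 C in the dark.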
# PKM2 activator – increases activity of human pyruvate kinase M2; P14618; purified PKM2, Kinase-Glo ATP luminescence, activation; response scale: 0% is enzyme alone, no compound; Potency, µM (top dose mostly 57.5 µM), without a hit: at the top dose activation, most hits filed as activators; hit rate 0.34% among 260,000; AID 1631; active = well fitted activation curve with a large enough effect; inconclusive = small, poorly fitted or top-dose-only effect; inactive = no such curve, though single readings can be large or run the other way; note: potency is the fitted concentration of half-maximal effect; nearly all actives have a fitted effect of over 55% in size
#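 Purified hPK-M2 (>95%) run at intermediate activity with 0.1 mM ADP and 0.5 mM PEP in 50 mM imidazole pH 7.2, KCl, MgCl2; 1 h room temperature. ATP formed read by Kinase-Glo luminescence; normalized to uninhibited and no-enzyme controls.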
# The depositor's hits bear a star; ? = inconclusive; · = no result shown; [ ] = another dose, or the depositor's remark. Cut-off read from the data, not from the text of the source, unless noted: active = activity change below about -65%; inconclusive = mostly about -30% to -63%; inactive = weaker than that. % is set by controls: 0 for no effect and ±100 for the full control effect.
SMILES,CtBP-E1A inh,MBNL1 CUG block,Six1-Eya2 blk,PKM2 activator
Cn1c(=O)n(C)c2cc(NS(=O)(=O)c3ccccc3)ccc21,0.4,-4.0%,2.1,18.3%
CCn1c(N)c(C(=O)NCc2ccc3c(c2)OCO3)sc1=S,-7.3,?,-12.7,5.01µM*
Cc1cccc(C)c1NC(=O)C(c1ccccc1OC(F)(F)F)N1CCC(c2ccccc2)CC1 (configuration not stated),-17.8,·,4.1,·
O=C(N/N=C/c1cn(-c2cccs2)nc1-c1ccccc1)c1ccccc1O,-76.1*,14.3%,-77.5*,-4.5%
COc1ccc(NC(=O)C(c2ccncc2)n2c(=O)c(-c3ccccc3)nc3ccccc32)cc1 (configuration not stated),-2.5,·,-15.7,·
COc1ccc(NC(=O)C2(C)CCN2Cc2ccc(C(C)C)cc2)cc1OC (configuration not stated),-4.3,·,-7.9,·
c1cncc(CSc2ccc(-c3cccnc3)nn2)c1,0.0,-1.4%,0.8,13.5%
O=C(COc1ccccc1)Nc1nc(-c2cccnc2)cs1,-1.7,·,-4.1,·
COc1cccc(Nc2nc(C(N)Cc3ccc(Cl)cc3)cs2)n1 (configuration not stated),-15.9,·,-12.6,·
COc1cc([N+](=O)[O-])cc(/C=N/NC(=O)Cn2nc(C)cc2C)c1O,?,?,-90.6*,1.0%
CCCCc1nc2c(c3c1C[C@H](C)OC3)CN(C(=O)Nc1cccc(C#N)c1)CC2,·,·,·,0.4%[11.5 µM]
Cc1cccc(-c2ccc([N+](=O)[O-])cc2CN2CCN(c3ncc(Cc4ccccc4)cn3)CC2)c1,-13.6,·,-14.3,·
C/C(=N\NC(=O)COc1ccccc1-c1ccccc1)c1ccccn1,-25.0,-2.3%,-65.4*,1.2%
Cc1c(CC(=O)O)c(=O)oc2c(C)c3occ(-c4ccccc4)c3cc12,0.0,-6.3%,-77.1*,·
O=S(=O)(NCCCO)c1ccc2c(c1)Cc1cc(S(=O)(=O)NCCCO)ccc1-2,4.2,-3.9%,1.2,12.6µM*
CCc1ccccc1NS(=O)(=O)c1cc2c(cc1C)n(C)c(=O)c(=O)n2C,-4.0,-10.1%,-11.3,3.98µM*
Cc1ccc(/C=N/Nc2nnc(Cc3ccccc3)c(=O)[nH]2)o1,?,3.3%,-25.9,-33.7%
O=[N+]([O-])c1cc(Cl)cc(/C=N\Nc2ccccn2)c1O,-87.3*,-3.0%,-94.7*,-5.0%
CCOc1cc(/C=C(\C#N)c2[nH]nc(N)c2C#N)ccc1O,-81.5*,?,-67.2*,2.7%
O=C(/C=C\c1ccco1)Oc1cccc2cccnc12,-74.3*,28.2%,-75.8*,2.2%
Oc1ccccc1/C=N/Nc1nc2ccccc2o1,-77.1*,8.1%,-71.6*,-4.4%
NC(=O)c1ccc(Nc2nc(C(N)c3ccccc3Cl)cs2)cc1 (configuration not stated),-21.1,·,-7.1,·
O=C(c1ccc(NS(=O)(=O)c2ccccc2)cc1)N1CCN(Cc2ccc3c(c2)OCO3)CC1,-5.8,5.3%,1.2,12.6µM*
Oc1c(CN2CCCCC2)cc(Br)c2cccnc12,-92.3*,21.1%,-91.0*,13.0%
CCCCN(C)C(=O)c1sc(=O)n(Cc2ccc(Cl)c(Cl)c2)c1C,-1.7,·,-5.8,·
SMILES,CtBP-E1A inh,MBNL1 CUG block,Six1-Eya2 blk,PKM2 activator
COc1cccc(/C=N/Nc2cc(Cl)nc(C)n2)c1O,·,4.2%,-8.7,-3.2%
O=C(COC(=O)C1CC2CCCC(C1)C2=O)c1cccc(Br)c1 (configuration not stated),·,·,2.9,·
CC(=O)NC(c1ccc(C)cc1)c1cc([N+](=O)[O-])c2cccnc2c1O (configuration not stated),-92.8*,4.9%,-90.1*,14.9%
Cc1c(CCC(=O)O)c(=O)oc2c(C)c3occ(-c4ccc(Cl)cc4)c3cc12,-80.6*,-5.0%,-86.3*,·
Cc1cc([N+](=O)[O-])ccc1-c1ccc(C2Nc3ccccc3C(=O)N2O)o1 (configuration not stated),-16.9,39.3%,-12.7,14.1µM*
CCOc1cc(/C=N/NC(=O)c2cccs2)cc([N+](=O)[O-])c1O,·,?,-86.8*,0.2%
COc1cccc(NC(=O)/C=C/c2ccc([N+](=O)[O-])cc2)c1,-22.2,?,-18.0,1.2%
Nc1ccc(N)c(C(=O)O)c1,?,?,-81.7*,?
NC(Cc1ccc(F)cc1)c1csc(Nc2cc(NCc3ccco3)ncn2)n1 (configuration not stated),-76.3*,·,?,·
COc1cc(/C=N/NC(=O)c2cncc(Br)c2)cc([N+](=O)[O-])c1O,-96.0*,·,-91.3*,-3.3%
CCCCC(=O)NC(c1ccc(Cl)cc1Cl)c1ccc2cccnc2c1O (configuration not stated),?,7.7%,-28.8,-2.2%
COc1ccc(-c2cccc(N3CCN(c4ccccn4)CC3)n2)cc1OC,-11.6,·,-13.4,·
COC1=C(Nc2ccc(OC)cc2)C(=O)C(OC)=C(Nc2ccc(OC)cc2)C1=O,-10.5,·,-3.9,·
Oc1c(I)cc(Cl)c2cccnc12,-94.6*,25.8%,-95.3*,10.3%
C[C@H](CO)N1C[C@H](C)[C@H](CN(C)Cc2ccncc2)Oc2ncc(Br)cc2C1=O,0.7,·,-1.0,·
COc1ccc([N+](=O)[O-])cc1/C=N/NC(=O)CNC(=O)c1cccc(F)c1,-69.8*,?,?,0.4%
CCOC(=O)CNC(=O)C1CCCN(c2ncccn2)C1 (configuration not stated),?,1.2%,-83.1*,2.1%
O=C(COc1ccc([N+](=O)[O-])cc1)Nc1nc(-c2ccccn2)cs1,-91.7*,·,-78.8*,·
O=S(=O)(Nc1ccc(NS(=O)(=O)c2ccccc2)c(Cl)c1)c1ccccc1,14.2,·,14.6,·
O=C(O)CCCNc1cc(N2CCN(C(=O)c3ccco3)CC2)c2noc3c2c1C(=O)c1ccccc1-3,?,?,?,-9.0%
CC(=O)N1N=C(c2ccc3nccnc3c2)CC1c1ccccc1 (configuration not stated),-0.1,13.3%,2.4,11.6%
Oc1c(CN2CCc3ccccc3C2)cc(Cl)c2cccnc12,-89.0*,36.6%,-92.9*,-0.4%
COC(=O)[C@@H]1C[C@H]1[C@@H](NC(C)=O)c1ccccc1,·,·,·,-7.0%
CCCCC(=O)NC(c1ccc(OC)cc1)c1ccc2cccnc2c1O (configuration not stated),17.5,·,-6.9,·
CCn1cc(C(=O)NCc2ccco2)c2cc(OC)c(OC)cc2c1=O,-9.6,?,-5.8,-3.5%
CC(=NNC(=S)N1CCC1)c1ccccn1,-95.3*,·,-90.6*,·
CN(C)S(=O)(=O)c1cccc(NC(=S)N/N=C/c2cc(Br)ccc2O)c1,-93.8*,17.1%,-88.4*,-2.4%
COC(=O)COc1ccc(/C=N/NC(=O)c2ccc(N(Cc3ccccc3)S(C)(=O)=O)cc2)cc1,-79.1*,6.3%,-75.3*,1.6%
C/C(=N\NC(=O)c1cc(C)nc2ccccc12)c1ccncc1,-7.8,6.8%,-3.4,0.0%
